According to PubChem BioAssay AID492994 (Johns Hopkins Ion Channel Center, 2010):
Entries with a potency or affinity are not part of this list. Active and inactive are the calls of the source.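 The calls were made as follows: active = TRPC4 ion channel inhibited over 30% at some tested dose, with a fitted dose response curve; inactive = no inhibition or no dose response curve.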

Target: Short transient receptor potential channel 4 (Mus musculus) (UniProt Q9QUQ5)
Assay: TRPC4 inhibitor concentration-response, dose response, cell-based, HEK293 TRPC4/mu-opioid, DAMGO stimulus, Fluo-4 (AID 492994)
Conditions: HEK293 TRPC4/mu-opioid cells, Fluo-4 calcium flux, DAMGO-activated; series mostly up to 20 µM; fluorescence ratio, lower = inhibition: at the top concentration

Sequence of Short transient receptor potential channel 4 (Mus musculus) (Q9QUQ5 whole entry, looked up): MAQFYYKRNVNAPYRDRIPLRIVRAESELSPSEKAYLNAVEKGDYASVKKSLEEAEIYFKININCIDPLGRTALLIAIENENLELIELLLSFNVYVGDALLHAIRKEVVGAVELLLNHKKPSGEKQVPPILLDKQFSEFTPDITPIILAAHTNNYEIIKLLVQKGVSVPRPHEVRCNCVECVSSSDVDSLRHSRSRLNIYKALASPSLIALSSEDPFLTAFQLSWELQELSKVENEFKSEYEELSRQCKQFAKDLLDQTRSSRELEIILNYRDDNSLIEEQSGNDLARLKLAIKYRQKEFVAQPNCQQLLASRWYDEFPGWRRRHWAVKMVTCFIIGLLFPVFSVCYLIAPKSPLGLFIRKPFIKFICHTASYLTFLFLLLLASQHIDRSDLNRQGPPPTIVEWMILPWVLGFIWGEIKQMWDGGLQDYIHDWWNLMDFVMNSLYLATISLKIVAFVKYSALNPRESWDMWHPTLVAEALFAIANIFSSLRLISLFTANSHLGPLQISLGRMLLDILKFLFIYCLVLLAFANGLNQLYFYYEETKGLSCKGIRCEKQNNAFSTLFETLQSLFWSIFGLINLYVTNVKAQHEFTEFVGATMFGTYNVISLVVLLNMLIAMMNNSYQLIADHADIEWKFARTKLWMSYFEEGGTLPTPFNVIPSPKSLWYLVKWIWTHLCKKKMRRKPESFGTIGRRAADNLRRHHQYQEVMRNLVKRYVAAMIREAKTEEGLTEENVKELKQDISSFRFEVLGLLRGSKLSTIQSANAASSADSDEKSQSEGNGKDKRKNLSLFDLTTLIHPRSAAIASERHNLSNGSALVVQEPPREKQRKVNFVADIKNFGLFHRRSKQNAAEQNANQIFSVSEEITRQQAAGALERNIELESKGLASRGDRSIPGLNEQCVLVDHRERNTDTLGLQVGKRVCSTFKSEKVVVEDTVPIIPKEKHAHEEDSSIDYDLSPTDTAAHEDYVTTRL

Fluorescence ratio, lower = inhibition, inactive:
CCc1ccc2nc(N3CCCCC3)cc(C)c2c1 -3.47, COc1ccccc1N1CCN(c2cc(C)c3ccccc3n2)CC1 5.63, Cc1ccnc(N2CCCC2)c1 3, Cc1ccnc(N2CCCC2)n1 3.5, Cc1ccnc(N2CCCCC2)n1 3.26, FC(F)(F)c1cc(N2CCCC2)nc2ccccc12 3.76, Cc1cc(N(C)CCN(C)C)nc2ccccc12 62.6, Cc1ccnc(N2CCCCCC2)n1 41.7, FC(F)(F)c1cc(N2CCCCC2)nc2ccccc12 2.73, Cc1ccnc(N2CCCCCC2)c1 17.4, FC(F)(F)c1cc(N2CCCCCC2)nc2ccccc12 34.7, Cc1cc(N2CCCCCC2)nc2c(C)cccc12 26.7, Cc1cc(N2CCN(CC3CCCO3)CC2)nc2ccccc12 (stereo not given) 29.2, COc1ccc(N2CCN(c3cc(C)c4ccccc4n3)CC2)cc1 47.1, Cc1ccnc(N2CCCCC2)c1 2.21, c1ccc(-c2cc(N3CCCC3)nc3ccccc23)cc1 2.49, Cc1cc(N2CCCCC2)nc2c(C)cccc12 3.26, c1ccc(-c2cc(N3CCCCC3)nc3ccccc23)cc1 1.76, Cc1cc(N2CCN(c3ccccc3C#N)CC2)nc2ccccc12 11.1, c1ccc(-c2cc(N3CCCCCC3)nc3ccccc23)cc1 32.7
